# MCL1-BIM inh = MCL1-BIM-BH3 interaction inhibition (human) | 320,000 compounds, 0.68% hits | inhibition, % at 10.9 µM | Q07820 | GST-MCL1 / FITC-Bim-BH3 fluorescence polarization;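 active = inhibition above the mean inhibition of all tested compounds plus 3 SD, set per campaign, cut at about 40% in these data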;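 note: higher means more loss of mP so more displacement of Bim peptide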
# BCLXL inh = Bcl-xL (human) inhibition; inhibition, % at 10.9 µM; 320,000 compounds, 0.7% hits; Q07817; AID 2129; GST-Bcl-xL / FITC-Bim BH3 peptide fluorescence polarization;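 active = inhibition above the mean of all tested compounds plus 3 SD, cutoff set per campaign, cut at about 30% in these data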;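 note: inhibitors lower millipolarization by displacing the labeled peptide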
# MEX-5 binding = C. elegans MEX-5 TCR-2 RNA binding activity | MEX-5/FITC-TCR2 RNA binding, fluorescence polarization; hits give low values | activity score (negative = inhibition of binding), % at 10 µM | 300,000 compounds, 0.38% hits | AID 1832;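 active = inhibition past about -25% in most replicates, and total fluorescence under double the plate's negative control median, limit read from the data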
# E coli Lon inh = inhibitors of E. coli Lon protease | inhibition, % at 7.94 µM | purified E. coli Lon protease, fluorescence polarization | 360,000 compounds, 0.42% hits | P0A9M0; in the data active = inhibition above about 13%, passing the limit was not always enough
# Target sequence (P0A9M0 whole entry, looked up): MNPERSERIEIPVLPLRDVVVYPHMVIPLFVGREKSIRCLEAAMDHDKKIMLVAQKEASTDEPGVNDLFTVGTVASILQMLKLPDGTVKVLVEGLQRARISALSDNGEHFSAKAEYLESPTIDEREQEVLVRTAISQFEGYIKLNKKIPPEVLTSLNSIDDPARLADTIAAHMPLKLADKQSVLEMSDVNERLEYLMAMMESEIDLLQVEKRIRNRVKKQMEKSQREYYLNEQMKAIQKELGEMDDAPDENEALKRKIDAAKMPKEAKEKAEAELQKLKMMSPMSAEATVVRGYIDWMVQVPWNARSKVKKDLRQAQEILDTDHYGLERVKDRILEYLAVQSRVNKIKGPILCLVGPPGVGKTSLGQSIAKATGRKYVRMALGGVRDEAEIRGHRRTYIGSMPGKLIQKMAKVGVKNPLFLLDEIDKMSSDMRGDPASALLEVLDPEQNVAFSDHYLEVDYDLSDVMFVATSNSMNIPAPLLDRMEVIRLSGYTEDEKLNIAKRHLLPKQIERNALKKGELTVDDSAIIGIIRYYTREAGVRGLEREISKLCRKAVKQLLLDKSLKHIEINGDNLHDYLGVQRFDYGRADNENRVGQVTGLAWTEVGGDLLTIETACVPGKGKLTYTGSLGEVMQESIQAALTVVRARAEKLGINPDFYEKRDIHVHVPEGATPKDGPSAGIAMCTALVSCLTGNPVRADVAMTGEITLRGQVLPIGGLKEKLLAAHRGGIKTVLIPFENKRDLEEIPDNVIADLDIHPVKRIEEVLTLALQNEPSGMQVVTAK
# EBV gp42 block = EBV gp42 inhibition; Fluorescence polarization binding assay, mP read-out; inhibition, % (tested at 21.74 µM); 220,000 compounds, 0.42% hits; Q1HVG2; in the data active = inhibition above about 50%
# GLD-1 RNA inh = GLD-1-TGE RNA interaction inhibition (C. elegans). purified GLD-1 + fluorescein TGE RNA, fluorescence polarization. AID 2280. inhibition, % at 5.96 µM. 320,000 compounds, 0.44% hits;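 active = percent inhibition above a per-plate cutoff, the plate mean of test compounds plus 3 SD, cut at about 30% in these data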
# E coli Lon conf = confirmation of E. coli Lon protease inhibitors. shares compounds with E coli Lon inh. purified E. coli Lon, fluorescence polarization. inhibition, % at 7.94 µM. 1,400 compounds, 31% hits. AID 602230; in the data active = inhibition above about 16%
# Hits are given with their value; – = inactive; · = not tested or not shown; + = active, no number. Rows were chosen to be rich in hits. Some 1.5% of all compounds tested hit in one or more screens of this group.
SMILES,MCL1-BIM inh,BCLXL inh,MEX-5 binding,E coli Lon inh,EBV gp42 block,GLD-1 RNA inh,E coli Lon conf
CCOC(=O)c1ccc2ncc(C(=O)OCC)c(NCCN(C)C)c2c1,–,–,–,22,·,–,–
COc1cc2c3nnc(-c4ccc(F)cc4)c-3cn(Cc3ccccc3F)c2cc1OC,·,·,·,–,–,·,·
CCCN(CC(=O)Nc1ccccc1OC)C(=O)c1ccc2[nH]c3c(c2c1)CC(C)CC3 (centres undefined),–,–,·,–,·,–,·
COCCCn1c(=NC(=O)c2ccncc2)c(C#N)cc2c(=O)n3cccc(C)c3nc21,–,41.2,–,37.9,–,–,21.8
CCN(CC)S(=O)(=O)c1ccc(C(=O)NCc2ccc3c(c2)cc(C)n3C)cc1,–,–,–,–,–,–,·
Cc1cc(Br)cn2c(Cc3ccsc3)c(-c3ccc(F)cc3)nc12,·,·,·,25,·,·,–
F[B-](F)(F)c1cnc2ccccc2c1,·,·,·,–,·,·,·
O=c1[nH]c(=S)[nH]c2nc(-c3ccccc3)cnc12,–,–,–,–,·,–,·
F[B-](F)(F)c1cncc2ccccc12,·,·,·,41.5,·,·,38.3
Cc1cc2cc(CNC(=O)c3ccc(C)c([N+](=O)[O-])c3)ccc2[nH]1,–,–,–,22,–,–,–
O=C(N/N=C/c1cc2c3c(c1O)CCCN3CCC2)c1ccccc1O,·,·,–,67.2,–,·,103.5
Cc1[nH]c2ccc3ncccc3c2c1C,–,–,–,–,–,–,·
CC(=O)Nc1cccc(NC(=O)CSc2nc(=O)n(CCN3CCOCC3)c3c2CCC3)c1,–,–,–,105,·,–,–
Cc1cc2cc(CNC(=O)c3ccc(S(=O)(=O)N4CCCCC4)cc3)ccc2n1C,–,–,–,16,–,–,–
Cn1c(NC2CCCCC2)cc(=O)n(C)c1=O,–,–,–,27,·,–,–
CC(C)(CCO)Nc1ncnc2onc(-c3ccc(F)cc3)c12,–,–,–,–,·,–,·
Cn1c(CNC(=O)Nc2ccccc2)nnc1SCc1ccccc1,–,–,–,–,–,–,·
Nc1nc(N=Nc2ccc(O)cc2)cc(=O)[nH]1,·,·,·,67,·,·,35
COc1ccc(NC(=O)C2(C)CCN2C2Cc3ccccc3C2)cc1OC (centres undefined),·,·,·,–,·,·,·
COc1ccc(C(=O)N=C2SC3CS(=O)(=O)CC3N2Cc2ccccc2)cc1OC (centres undefined),–,–,–,15.9,·,–,–
CC(OC(=O)[C@@H](NS(=O)(=O)c1ccccc1)C(C)C)C(=O)c1c(N)n(C)c(=O)n(C)c1=O (some centres undefined),·,·,·,–,·,·,·
COc1ccc(/C=C\C(=O)NCc2ccc3c(c2)cc(C)n3C)cc1OC,–,–,–,25.2,–,–,–
COc1ccccc1N1CCN(C(=O)c2c(-c3c(F)cccc3Cl)noc2C)CC1,·,·,–,21,·,·,–
COc1ccc(NC(=O)c2cccc(N3C(=O)c4cccc([N+](=O)[O-])c4C3=O)c2)cc1,–,–,–,19,·,–,–
O=C(NCc1nnc(SCC(=O)N2CCOCC2)o1)c1ccccc1F,–,–,–,–,–,–,·
SMILES,MCL1-BIM inh,BCLXL inh,MEX-5 binding,E coli Lon inh,EBV gp42 block,GLD-1 RNA inh,E coli Lon conf
CC1(C(=O)Nc2ccc3[nH]ncc3c2)CCN1C(=O)C1(c2ccccc2)CC1 (centres undefined),·,·,·,–,·,·,·
CC(=O)Nc1cc(-c2ccccc2N(C)C)cn2c(-c3ccc(S(C)(=O)=O)cc3)cnc12,·,·,·,+,·,·,55
COc1ccc(N(C)C(=O)c2cc3c(s2)-c2ccc(Cl)cc2S(=O)(=O)C3)c(OC)c1,–,–,–,20,·,–,–
OC(C#Cc1ccccn1)c1cccs1 (centres undefined),44,42,-35,30,–,–,–
CC(OC(=O)Cn1cnc2c1c(=O)n(C)c(=O)n2C)C(=O)Nc1ccc(Cl)cc1 (centres undefined),–,–,–,26.5,·,–,–
Cc1ccc(S(=O)(=O)CNC(=S)c2ccc3ccccc3c2)cc1,–,–,–,19.9,–,–,–
CCOC(=O)C1CCCN(C(=O)Cc2c(C(=O)O)[nH]c3ccccc23)C1 (centres undefined),–,–,–,24.4,–,–,20.6
Cc1onc(-c2c(Cl)cccc2Cl)c1C(=O)N(C)Cc1ccccc1,–,–,–,–,·,–,·
C(/C=C/c1ccccn1)=C\c1ccccc1,–,–,–,36,·,–,–
N#Cc1ccccc1S(=O)(=O)N1CCN(C(=O)c2cc3c(s2)CCC3)CC1,·,·,·,–,·,·,·
O=C(Nc1cccc2ncccc12)c1ccc(OCc2ccccc2)cc1,–,–,–,–,–,–,·
Cc1cc2c(cc1C)N[C@]1(C[C@H]3CCCC(=O)N4CC[C@@H](C1)[C@@H]34)C(=NC(C)(C)CC(C)(C)C)N2,·,·,·,–,·,·,·
Cc1ccccc1OCCNc1cc(N2CCCCC2)ccc1[N+](=O)[O-],–,–,–,15,–,–,–
CC1(c2nnc(-c3ccc(F)cc3)o2)CC(c2cccc(Cl)c2)=NO1 (centres undefined),–,–,–,–,–,–,·
O=C(O)CCCN1C(=O)C2C3CC(C2C1=O)C1C(c2ccccc2)c2sc(=O)n(-c4ccccc4)c2SC31 (centres undefined),–,–,–,–,–,–,·
O=C(CSc1nc2ccccc2s1)NC1CCCC1,–,–,–,23,–,–,–
COc1ccc(C(C#N)N2CCC(c3ccccc3)=N2)cc1 (centres undefined),–,–,–,–,·,–,·
O=C1CN(S(=O)(=O)c2cccc(Cl)c2Cl)CCN1,·,·,·,43.9,·,·,–
CC1CCc2nc(NC(=O)C3COc4ccccc4O3)sc2C1 (centres undefined),–,–,–,33.9,–,–,–
COCC(=O)Nc1ccc(S(=O)(=O)Nc2onc(C)c2C)cc1,·,·,·,61.7,·,·,–
COc1ccccc1/C=C/C(=O)c1c2c(c(C)[nH]c1=O)CCCC2,–,–,·,–,–,–,·
CCCc1nn(C)c(C(=O)Nc2cccc(C)c2)c1Cl,–,–,–,–,–,–,·
Cc1ccc(-n2c(C)cc(-c3csc(N)n3)c2C)cc1,–,–,–,–,–,–,·
Cc1cc(Br)cn2c(Cc3ccsc3)c(C(C)(C)C)nc12,·,·,·,80,·,·,71
CCN1CCN(CCCNC(=O)CCC(=O)N2CC(C)Oc3ccc(C)cc32)CC1 (centres undefined),–,–,–,–,·,–,·
CCCCc1nc2cc(C(=O)N3CCN(c4cnccn4)CC3)ccc2o1,–,–,–,85.4,·,–,–
NC(=O)c1c(NC(=O)CSc2nnc(Cc3ccccc3)n2Cc2ccco2)sc2c1CCC2,–,–,–,22,–,–,–
Cc1cc(-c2csc(N)n2)c(C)n1C,42,41,-47,16,–,–,–
CCOC(=O)c1cc(OC)c2cccc(CN3CCCC(C)(C(=O)NCCOC)C3)c2c1 (centres undefined),·,·,·,–,·,·,·
O=C(CN1C(=O)c2ccccc2C1=O)NCC(=O)Nc1ccccc1,·,·,·,–,·,·,·

# Bioassay records (PubChem)
